VACV Venus inh: qHTS for Stage-Specific Inhibitors of Vaccinia Orthopoxvirus: Venus Reporter Primary qHTS; Vaccinia virus Venus reporter expression, fluorescence; Potency, µM (titrated, usually from 36.5 µM), for inactives: at the highest dose activity change, negative = inhibition, actives largely listed as inhibitors; 330,000 compounds, 0.46% hits; calls by dose curve; tested in A549 cells; also: nearly all actives have a fitted effect of over 30% in size
Lassa entry inh: qHTS for Inhibitors of binding or entry into cells for Lassa Virus | Lassa virus pseudotype entry inhibition, cell reporter | Potency, µM (top dose mostly 37.9 µM), for the others: at the top dose activity change, negative = inhibition, usual class: inhibitors | 300,000 compounds, 1.2% hits; calls by dose curve; tested in HEK293 cells; also: nearly all actives have a fitted effect of over 50% in size
HCV inh: qHTS Assay for Inhibitors of Hepatitis C Virus (HCV) | Potency, µM (highest dose often 41.8 µM), for inactives: at the highest dose activity change, negative = inhibition, most hits filed as inhibitors | 340,000 compounds, 3.4% hits | Huh7.5.1 HCVcc-Cre infection, luciferase reporter, 44 h; active = well fitted inhibition curve with a large enough effect; inconclusive = small, poorly fitted or top-dose-only effect, or another doubt; inactive = no such curve, though single readings can be large or run the other way
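Compounds are dispensed onto cells plated 4 h earlier at 1,000 per well, with HCVcc-Cre virus (about 0.5 moi) added next. Following 44 h of culture, luminescent signal is measured for 15 sec after 15 min with substrate at room temperature.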
Marburg entry inh: qHTS for inhibitors of binding or entry into cells for Marburg Virus; Marburg virus pseudotyped entry inhibition, cell reporter; Potency, µM (top dose mostly 37.8 µM), for inactives: at the highest dose activity change, negative = inhibition, usual class: inhibitors; 300,000 compounds, 1.8% hits; AID 540276, 2011; calls by dose curve; tested in HEK293 cells
VACV mCherry inh: qHTS for Stage-Specific Inhibitors of Vaccinia Orthopoxvirus: mCherry Reporter Primary qHTS; 310,000 compounds, 0.63% hits; Potency, µM (highest dose often 36.5 µM), without a hit: at the highest dose activity change, negative = inhibition, hits mostly inhibitors; Vaccinia virus mCherry reporter infection, fluorescence; calls by dose curve; tested in A549 cells; also: nearly all actives have a fitted effect of over 35% in size
* marks the source's active call; other numbers are inactive results; i = inactive; ? = inconclusive; nt = not tested or not shown; ! = not confirmed by another sample; [ ] = dose if it differs, or a comment. Sampled rows, rich in hits. Any-hit rate of the full collection: about 4.6%. % is scaled to controls: 0 for no effect and ±100 for the full control effect; potency is read from the fitted curve at half-maximal effect.

SMILES	VACV Venus inh	Lassa entry inh	HCV inh	Marburg entry inh	VACV mCherry inh
COc1ccc(CCN(C)C(=O)c2cnn(-c3nccc(-c4ccc(C)o4)n3)c2C)cc1OC	-11%	nt	nt	nt	-17%
CCn1c(SCC(=O)Nc2nc3ccc(OC)cc3s2)nc2c1c(=O)n(C)c(=O)n2C	nt	-42%	4µM*	?	nt
CS(=O)(=O)c1nc(-c2ccccc2)cc(-c2ccccc2)c1C#N	-21%	15µM*	28µM*	13µM*	-7%
CC(=O)Nc1ccc(CN(C)CC2CCCN(CCc3cccc(C(F)(F)F)c3)C2)cc1 (centres undefined)	-24%	?	1.4µM*	10µM*	-27%
Cc1nn(C)c(C)c1/C=C/C(=O)c1ccc(Cl)cc1Cl	?	?	7.9µM*	?	?
COCCCNC(=O)Cn1cnc2sc(C)c(S(=O)(=O)N3CCC(C)CC3)c2c1=O	-15%	7%[46.1 µM]	nt	6%[46.1 µM]	-7%
O=C(O)[C@H](Cc1c[nH]c2ccccc12)NS(=O)(=O)c1cccc2nsnc12	nt	nt	nt	11%	nt
NC(=S)N/N=C/c1ccccc1[N+](=O)[O-]	2.2µM*	-12%	-10%	-3%[46.1 µM]	2µM*
CCOC(=O)CC1C(=O)NCCN1S(=O)(=O)c1cc(Cl)c(Cl)cc1Cl (centres undefined)	-23%	-12%	8%	1.6µM*	?
O=C(C[n+]1cccc(Br)c1)c1ccc(O)c(O)c1	11%	nt	nt	nt	17%
COc1cc(NC(=O)c2cc3c(=O)n(Cc4ccco4)ccc3nc2C)cc(OC)c1OC	-10%	4%[46.1 µM]	nt	nt	-2%
C=CCOc1ccc(/C=N\NC(N)=S)cc1	nt	nt	-10%	nt	nt
CCOC(=O)C(=CNc1ccc2c(c1)c1ccccc1n2CC)C(=O)OCC	nt	nt	10µM*	nt	nt
COc1ccccc1OCCCn1cc(C(=O)c2ccco2)c2ccccc21	nt	?	11µM*	-8%	nt
Cc1c(C(=O)OCCOc2ccccc2)[nH]c2c1C(=O)CCC2	-25%	7.9µM*	13µM*	?	-15%
Cc1ccc(C2CC(=O)c3cnc(N4CCc5ccccc5C4)nc3C2)cc1 (centres undefined)	nt	3.7µM*	-23%	-1%	nt
C/C(=C\COc1ccc2ccc(=O)oc2c1)CC[C@@H](O)C(C)(C)O	-1%	nt	-7%	nt	i
O=C(NCc1ccccc1)c1ccc(-c2ccc(F)cc2)o1	nt	6.5µM*	?	-3%	nt
Cc1cc(C=C2C(=O)c3ccccc3C2=O)c(C)n1-c1ccccc1	nt	?	8%	6.5µM*	nt
Cc1ccc(Cl)cc1N1CCN(C(=O)Cc2csc(Nc3nc(=S)[nH]c4ccccc34)n2)CC1	-6%	0%	?	1%[46.1 µM]	-9%
CC(=NCc1ccco1)c1c(O)n(C2CCCCC2)c(=O)[nH]c1=O	nt	2%	-23%	18%	nt
NC(=S)NN=C1CCCCCCCCCC1	?	-16%	11µM*	-2%	?
CCN(CC)CCNC(=S)NC(=O)c1cn(-c2ccccc2)nc1-c1ccc(OC)cc1	nt	nt	22µM*	nt	nt
Cc1ccc2nc(NC(=O)c3ccc(OCC4CCCO4)cc3)sc2c1 (centres undefined)	-11%	?	8.9µM*	?	-17%
CN(C)c1nc(N)nc(-c2cccnc2)n1	-2%	14%	-6%	22%[46.1 µM]	nt
SMILES	VACV Venus inh	Lassa entry inh	HCV inh	Marburg entry inh	VACV mCherry inh
Fc1cccc(COc2ccc(Nc3ncnc4sc(-c5cccs5)cc34)cc2Cl)c1	nt	16µM*	nt	nt	nt
Cc1cc2c(N=O)c(NO)ccc2[nH]1	?	?	?	1.4µM*	?
COc1ccc(OC)c(NC(=O)C(C)OC(=O)c2cc3ccccc3[nH]2)c1 (centres undefined)	nt	nt	11µM*	nt	nt
NC(=O)CC(NC(=O)c1ccc(Br)cc1)c1ccc(NCc2ccc(F)c(F)c2)c([N+](=O)[O-])c1 (centres undefined)	-21%	nt	-11%	nt	-19%
O=C(NCc1ccncc1)c1cnn(-c2nccc(-c3cc4ccccc4o3)n2)c1C1CC1	-11%	nt	nt	nt	-17%
CCOC(=O)c1nc(Nc2ccc(C(=O)O)cc2)c2ccccc2n1	12%	-4%	7%	12%	nt
COc1ccc(C(=O)c2cn(Cc3cccc(C)c3)c3cc4c(cc3c2=O)OCO4)cc1	-10%	18%[46.1 µM]	nt	25%[46.1 µM]	-10%
CCCOc1ccc(OCCCCNC(C)CC)cc1 (centres undefined)	-19%	-6%	?	-17%	-17%
CCOC(=O)CCN1C(=O)[C@@H]2[C@H]3[C@H](O)[C@H](O)CC(=NNC(=O)OCc4ccc(OC)cc4)[C@@H]3CC[C@H]2C1=O	nt	?	nt	12%[14.2 µM]	nt
CCN(CC)CCNC(=O)CCc1c(C)nc2c(c(C)nn2-c2ccc(C)c(C)c2)c1C	nt	nt	7.1µM*	nt	nt
O=C(O)c1ccccc1C=NN=C1c2ccccc2-c2ccccc21	-9%	?	9%	13%	-28%
COc1ccc(N2CC(C(=O)N/N=C/c3c[nH]c4ccccc34)CC2=O)cc1 (centres undefined)	-9%	-10%	5%	8%[46.1 µM]	i
COc1ccc(OCC(=O)OCc2cc(=O)n3nc(C4CCCCC4)sc3n2)cc1	-4%	-7%[46.1 µM]	nt	nt	-7%
CCCc1cc(-c2[nH]ncc2-c2ccc3c(c2)OCCCO3)c(O)cc1O	nt	?	11µM*	15µM*	nt
CCCCn1c(SCC(=O)c2ccccc2)nc2sc3c(c2c1=O)CCCC3	9%	?	nt	nt	-2%
